# From PubChem BioAssay
# A number with no mark means an inactive call. Some of the results follow. Calls of active or inactive are those of the source.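 Rule for the calls, unless noted: active = inhibition above a cutoff equal to the mean inhibition of all tested compounds plus 3 SD (cut at about 30% in these data); inactive = the rest.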
# What was measured:
# [1] = molecular target: Bcl-2-like protein 1 (Homo sapiens) (UniProt Q07817); assay: Bcl-xL inhibitors blocking Bim BH3 binding, confirmation, counter-screen for MCL1 inhibitor project, biochemical, fluorescence polarization (AID 2166); settings: GST-Bcl-xL / FITC-Bim BH3 peptide FP binding; at 10.9 µM; hits give high values
# [2] = molecular target: Induced myeloid leukemia cell differentiation protein Mcl-1 (Homo sapiens) (UniProt Q07820); assay: inhibitors of MCL1 binding to BIM-BH3, confirmation, biochemical, fluorescence polarization, triplicate (AID 2168;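 active = inhibition above the average of all tested compounds plus 3 SD, cut at about 40% in these data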;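 note: 0% = DMSO wells and 100% = unlabeled Bim-BH3 control peptide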); settings: GST-MCL1 / FITC-Bim-BH3 fluorescence polarization; at 10.9 µM; hits give high values
# [3] = molecular target: Lytic switch protein BZLF1 (Epstein-Barr virus (strain B95-8)) (UniProt P03206); assay: EBV Zta binding to ZRE DNA, inhibitors, confirmation, biochemical, fluorescence polarization, triplicate (AID 2361;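 active = mean inhibition across triplicate runs above the hit threshold derived for the original primary screen, cut at about 33% in these data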;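 note: 0% = Zta with DMSO and 100% = wells lacking Zta protein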); settings: at 11.1 µM, hits give high values
# [4] = tested on: Epstein-Barr virus nuclear antigen 1 (EBNA-1), Human herpesvirus 4; assay: EBNA-1 DNA-binding inhibition, counter-screen for ZTA inhibitor project, biochemical, fluorescence polarization (AID 2362; call rule not given here); settings: at 14.8 µM, hits give high values
# [5] = molecular target: Glutathione S-transferase omega-1 (Homo sapiens) (UniProt P78417); assay: GSTO1 inhibitor hit confirmation, counter-screen for RBBP9 inhibitor project, biochemical, fluorescence polarization, triplicate (AID 2176;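 active = inhibition above the primary screen's cutoff, its mean inhibition plus 3 SD, cut at about 35% in these data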;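 note: loss of polarization as inhibitors block binding of rhodamine sulfonate ester activity probe; 0% = GSTO1 with DMSO and 100% = wells lacking GSTO1 enzyme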); settings: recombinant GSTO1, probe fluorescence polarization; at 5.96 µM; hits give high values
# [6] = molecular target: Protein-arginine deiminase type-4 (Homo sapiens) (UniProt Q9UM07); assay: human PAD4 inhibitors, confirmation, biochemical, fluorescence polarization (AID 488796;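 active = mean inhibition across replicates above the hit cutoff set by the earlier primary screen, cut at about 15% in these data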;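 note: inhibitors block active-site labeling by the probe so polarization falls; 0% = PAD4 with probe and DMSO and 100% = probe without PAD4 enzyme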); settings: recombinant PAD4, RCA probe fluorescence polarization; at 6.36 µM; hits give high values
# [7] = molecular target: Serine protease HTRA1 (Homo sapiens) (UniProt Q92743); assay: HTRA1 protease inhibitors, retest, confirmation, biochemical, fluorescence polarization (AID 540248;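 active = mean inhibition over three repeats above a set limit taken from the earlier primary screen, cut at about 37% in these data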;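 note: 0% = HTRA1 with DMSO and 100% = wells lacking HTRA1; inhibitors block probe binding so polarization drops and inhibition rises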); settings: recombinant HTRA1, FP-rhodamine activity-based probe, at 5.96 µM, hits give high values
# [8] = molecular target: Nuclear receptor coactivator 3 (Homo sapiens) (UniProt Q9Y6Q9); assay: SRC3 coactivator transcriptional activity inhibitors, confirmation, cell-based, luminescence, quadruplicate (AID 588792;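 active = mean inhibition over 43.08%, the solvent-only control mean plus 3 SD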;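 note: 0% = DMSO treated cells and 100% = gossypol at 36 µM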); settings: HEK293 GAL4-SRC3 luciferase reporter, at 3.6 µM, hits give high values
# [9] = tested on: transactivating tegument protein VP16 (Human herpesvirus 1), Gal4-VP16 luciferase reporter; assay: VP16 transactivation inhibitors, counter-screen for SRC3 inhibitor project, cell-based, luminescence, high throughput (AID 588794; in the data active = inhibition above about 30%); settings: mammalian cells, VP16-driven luciferase reporter luminescence; at 3.6 µM; hits give high values
# [10] = molecular target: Nuclear receptor coactivator 1 (Homo sapiens) (UniProt Q15788); assay: SRC1 coactivator transcriptional activity inhibitors, confirmation, cell-based, luminescence, quadruplicate (AID 588820;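 active = mean inhibition above 46.68%, the untreated control wells mean plus 3 SD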;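 note: 0% = DMSO wells and 100% = gossypol 36 µM treated wells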); settings: HEK293 GAL4-SRC1 luciferase reporter, at 3.6 µM, hits give high values
# [11] = VP16 transactivation inhibitors, counter-screen for SRC1 inhibitor project, cell-based, luminescence, high throughput (AID 588824; in the data active = inhibition above about 25%); settings: cell-based VP16 transactivation luciferase luminescence; at 3.6 µM; hits give high values
# [12] = compounds interfering with TAMRA-BSA probe, counter-screen for TCR-CD3 interaction inhibitor project, biochemical, fluorescence, TAMRA-labeled BSA (AID 652035; in the data active = inhibition above about 23%;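 note: 0% = buffer low control and 100% = reference high control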); settings: TAMRA-labeled BSA probe fluorescence counterscreen; at 9.4 µM; hits give high values
# [13] = tested on: T-cell receptor (TCR)-CD3 interaction, human; assay: TCR-CD3 interaction inhibitors, retest, confirmation, biochemical, fluorescence, TAMRA-labeled TCR probe (AID 652036; in the data active = inhibition above about 19%); settings: TAMRA-labeled TCR probe fluorescence binding assay; at 9.4 µM; hits give high values
# [14] = molecular target: (Lyso)-N-acylphosphatidylethanolamine lipase (Mus musculus) (UniProt Q8VD66); assay: ABHD4 inhibitors, retest, confirmation, biochemical, fluorescence polarization, mouse (AID 720658;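 active = mean inhibition across replicates above the hit cutoff set in the primary screen, cut at about 30% in these data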;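 note: 0% = wild-type ABHD4 with DMSO and 100% = catalytically dead S159A mutant with DMSO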); settings: purified mABHD4, FP-Rh probe fluorescence polarization; at 8.92 µM; hits give high values
# [15] = molecular target: Insulin-degrading enzyme (Homo sapiens) (UniProt P14735); assay: human IDE inhibitors in live cells, confirmation, fluorescence polarization, HEK cells, FAbetaB substrate (AID 435028;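 active = mean inhibition across triplicate wells above the cutoff set by the earlier primary insulin-degrading enzyme screen, cut at about 16% in these data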;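 note: 0% = DMSO wells and 100% = 60 µM reference IDE inhibitor Ii1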); settings: FAbetaB cleavage, at 5.59 µM, hits give high values
# [16] = cytotoxicity in HEK cells, cytotoxicity control for IDE inhibitor project, cell-based, luminescence (AID 449730; in the data active = inhibition above about 22%;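 note: 0% = vehicle wells and 100% = reference cytotoxic drug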); settings: HEK293 cytotoxicity, ATP luminescence; at 5.59 µM; hits give high values
# Chain of Induced myeloid leukemia cell differentiation protein Mcl-1 (Homo sapiens) (Q07820 whole entry, looked up): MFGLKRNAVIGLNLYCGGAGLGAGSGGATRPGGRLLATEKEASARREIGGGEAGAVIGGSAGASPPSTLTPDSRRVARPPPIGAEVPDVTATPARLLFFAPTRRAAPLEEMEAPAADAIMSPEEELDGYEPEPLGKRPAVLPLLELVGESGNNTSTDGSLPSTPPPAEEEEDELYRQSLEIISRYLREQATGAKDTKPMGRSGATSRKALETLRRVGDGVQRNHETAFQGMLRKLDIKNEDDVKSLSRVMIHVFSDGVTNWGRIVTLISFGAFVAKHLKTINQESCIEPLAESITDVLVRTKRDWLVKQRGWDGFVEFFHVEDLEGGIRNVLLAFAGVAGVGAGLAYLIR
# Chain of Bcl-2-like protein 1 (Homo sapiens) (Q07817 whole entry, looked up): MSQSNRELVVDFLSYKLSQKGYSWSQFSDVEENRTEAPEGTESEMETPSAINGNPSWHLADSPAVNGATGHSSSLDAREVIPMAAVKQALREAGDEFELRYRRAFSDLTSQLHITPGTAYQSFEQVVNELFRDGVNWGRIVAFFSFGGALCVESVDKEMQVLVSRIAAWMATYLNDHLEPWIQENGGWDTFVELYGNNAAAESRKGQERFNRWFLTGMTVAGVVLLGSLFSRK
# Chain of (Lyso)-N-acylphosphatidylethanolamine lipase (Mus musculus) (Q8VD66 whole entry, looked up): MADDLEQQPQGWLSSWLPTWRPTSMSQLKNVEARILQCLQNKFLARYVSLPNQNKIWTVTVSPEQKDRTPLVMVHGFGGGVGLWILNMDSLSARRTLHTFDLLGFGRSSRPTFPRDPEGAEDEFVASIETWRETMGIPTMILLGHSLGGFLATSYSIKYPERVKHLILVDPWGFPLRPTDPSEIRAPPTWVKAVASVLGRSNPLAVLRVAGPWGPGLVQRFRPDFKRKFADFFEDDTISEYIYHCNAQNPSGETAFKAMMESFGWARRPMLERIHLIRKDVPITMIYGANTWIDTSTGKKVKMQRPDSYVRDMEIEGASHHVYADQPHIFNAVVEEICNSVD
# Chain of Nuclear receptor coactivator 1 (Homo sapiens) (Q15788 whole entry, looked up, the tested form may be a part): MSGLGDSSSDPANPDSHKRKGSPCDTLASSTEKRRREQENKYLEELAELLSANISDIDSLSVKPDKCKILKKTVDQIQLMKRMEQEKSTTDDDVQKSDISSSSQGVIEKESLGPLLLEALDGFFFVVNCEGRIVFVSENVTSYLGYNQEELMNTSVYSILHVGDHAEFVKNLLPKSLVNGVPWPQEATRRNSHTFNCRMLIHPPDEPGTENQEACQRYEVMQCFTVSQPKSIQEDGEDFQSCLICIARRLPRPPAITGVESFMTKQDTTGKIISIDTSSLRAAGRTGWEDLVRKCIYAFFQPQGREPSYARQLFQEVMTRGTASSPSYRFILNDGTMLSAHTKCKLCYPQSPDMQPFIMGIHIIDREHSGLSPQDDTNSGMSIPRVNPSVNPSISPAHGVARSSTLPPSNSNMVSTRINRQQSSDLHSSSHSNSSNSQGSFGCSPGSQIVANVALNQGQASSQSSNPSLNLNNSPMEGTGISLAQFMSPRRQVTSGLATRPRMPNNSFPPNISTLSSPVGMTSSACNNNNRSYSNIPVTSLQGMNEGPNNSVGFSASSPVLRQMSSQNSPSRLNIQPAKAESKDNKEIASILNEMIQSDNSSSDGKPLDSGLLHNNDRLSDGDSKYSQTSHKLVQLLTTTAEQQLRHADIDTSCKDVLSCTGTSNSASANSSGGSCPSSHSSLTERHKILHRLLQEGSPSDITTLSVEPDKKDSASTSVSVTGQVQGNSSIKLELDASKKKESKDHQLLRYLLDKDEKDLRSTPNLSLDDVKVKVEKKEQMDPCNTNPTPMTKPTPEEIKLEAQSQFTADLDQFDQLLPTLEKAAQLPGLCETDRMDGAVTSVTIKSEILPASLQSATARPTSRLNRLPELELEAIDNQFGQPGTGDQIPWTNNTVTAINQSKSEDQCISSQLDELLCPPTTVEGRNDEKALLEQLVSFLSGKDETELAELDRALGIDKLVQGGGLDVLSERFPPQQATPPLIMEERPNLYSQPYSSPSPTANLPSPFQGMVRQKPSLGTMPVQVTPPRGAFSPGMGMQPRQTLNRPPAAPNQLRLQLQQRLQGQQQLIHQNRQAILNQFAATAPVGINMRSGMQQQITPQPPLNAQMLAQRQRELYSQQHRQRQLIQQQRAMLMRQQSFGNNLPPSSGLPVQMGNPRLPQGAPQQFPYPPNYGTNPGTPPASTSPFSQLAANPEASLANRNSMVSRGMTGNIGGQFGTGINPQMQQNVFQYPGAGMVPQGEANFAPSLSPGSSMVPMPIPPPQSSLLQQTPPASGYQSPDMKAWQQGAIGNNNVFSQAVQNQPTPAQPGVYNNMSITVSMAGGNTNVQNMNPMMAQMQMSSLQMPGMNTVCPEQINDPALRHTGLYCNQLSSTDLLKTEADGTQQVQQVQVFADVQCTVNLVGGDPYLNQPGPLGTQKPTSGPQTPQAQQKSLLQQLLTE
# Chain of Glutathione S-transferase omega-1 (Homo sapiens) (P78417 whole entry, looked up): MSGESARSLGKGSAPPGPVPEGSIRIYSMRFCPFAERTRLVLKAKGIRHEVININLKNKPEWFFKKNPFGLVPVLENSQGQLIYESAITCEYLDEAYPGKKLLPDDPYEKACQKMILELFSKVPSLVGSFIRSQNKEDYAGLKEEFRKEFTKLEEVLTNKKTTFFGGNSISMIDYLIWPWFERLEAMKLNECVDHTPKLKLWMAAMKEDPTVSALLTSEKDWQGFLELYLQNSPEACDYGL
# Chain of Nuclear receptor coactivator 3 (Homo sapiens) (Q9Y6Q9 whole entry, looked up, the tested form may be a part): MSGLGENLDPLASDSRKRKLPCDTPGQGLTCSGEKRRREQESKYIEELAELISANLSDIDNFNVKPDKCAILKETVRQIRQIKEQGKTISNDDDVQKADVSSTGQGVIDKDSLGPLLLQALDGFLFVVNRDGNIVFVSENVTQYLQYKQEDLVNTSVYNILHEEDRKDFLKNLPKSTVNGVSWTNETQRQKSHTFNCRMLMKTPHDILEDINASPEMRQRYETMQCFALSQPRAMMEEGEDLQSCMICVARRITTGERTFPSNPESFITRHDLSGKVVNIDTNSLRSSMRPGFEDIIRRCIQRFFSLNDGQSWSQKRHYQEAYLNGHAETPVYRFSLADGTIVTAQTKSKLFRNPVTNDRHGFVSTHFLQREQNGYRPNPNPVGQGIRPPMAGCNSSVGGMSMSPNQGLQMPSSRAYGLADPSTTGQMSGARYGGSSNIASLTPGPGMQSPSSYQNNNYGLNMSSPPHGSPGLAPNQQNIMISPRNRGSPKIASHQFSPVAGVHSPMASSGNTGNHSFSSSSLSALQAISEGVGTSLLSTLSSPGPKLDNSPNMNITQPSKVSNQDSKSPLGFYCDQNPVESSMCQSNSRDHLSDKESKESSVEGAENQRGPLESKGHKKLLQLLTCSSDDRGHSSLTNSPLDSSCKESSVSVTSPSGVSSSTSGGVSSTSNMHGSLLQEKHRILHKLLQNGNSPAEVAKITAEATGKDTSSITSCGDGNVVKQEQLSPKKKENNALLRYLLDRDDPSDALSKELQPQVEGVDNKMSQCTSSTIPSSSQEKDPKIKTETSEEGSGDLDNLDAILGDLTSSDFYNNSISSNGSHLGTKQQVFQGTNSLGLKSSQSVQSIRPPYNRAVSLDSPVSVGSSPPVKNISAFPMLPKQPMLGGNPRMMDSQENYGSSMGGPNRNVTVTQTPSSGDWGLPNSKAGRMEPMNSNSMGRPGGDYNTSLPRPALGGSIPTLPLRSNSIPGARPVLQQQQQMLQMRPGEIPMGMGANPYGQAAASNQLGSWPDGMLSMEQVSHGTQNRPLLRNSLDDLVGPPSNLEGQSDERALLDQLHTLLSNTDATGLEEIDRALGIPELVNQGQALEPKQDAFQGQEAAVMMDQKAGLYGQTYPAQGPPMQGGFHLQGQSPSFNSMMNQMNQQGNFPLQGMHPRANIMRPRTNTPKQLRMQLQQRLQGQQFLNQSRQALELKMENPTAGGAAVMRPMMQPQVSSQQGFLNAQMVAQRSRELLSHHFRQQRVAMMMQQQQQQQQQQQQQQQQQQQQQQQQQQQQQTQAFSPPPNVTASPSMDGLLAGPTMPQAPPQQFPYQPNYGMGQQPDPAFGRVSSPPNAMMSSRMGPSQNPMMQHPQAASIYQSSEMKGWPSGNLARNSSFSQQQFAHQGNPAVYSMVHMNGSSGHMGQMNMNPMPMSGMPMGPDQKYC
# Chain of Insulin-degrading enzyme (Homo sapiens) (P14735 whole entry, looked up): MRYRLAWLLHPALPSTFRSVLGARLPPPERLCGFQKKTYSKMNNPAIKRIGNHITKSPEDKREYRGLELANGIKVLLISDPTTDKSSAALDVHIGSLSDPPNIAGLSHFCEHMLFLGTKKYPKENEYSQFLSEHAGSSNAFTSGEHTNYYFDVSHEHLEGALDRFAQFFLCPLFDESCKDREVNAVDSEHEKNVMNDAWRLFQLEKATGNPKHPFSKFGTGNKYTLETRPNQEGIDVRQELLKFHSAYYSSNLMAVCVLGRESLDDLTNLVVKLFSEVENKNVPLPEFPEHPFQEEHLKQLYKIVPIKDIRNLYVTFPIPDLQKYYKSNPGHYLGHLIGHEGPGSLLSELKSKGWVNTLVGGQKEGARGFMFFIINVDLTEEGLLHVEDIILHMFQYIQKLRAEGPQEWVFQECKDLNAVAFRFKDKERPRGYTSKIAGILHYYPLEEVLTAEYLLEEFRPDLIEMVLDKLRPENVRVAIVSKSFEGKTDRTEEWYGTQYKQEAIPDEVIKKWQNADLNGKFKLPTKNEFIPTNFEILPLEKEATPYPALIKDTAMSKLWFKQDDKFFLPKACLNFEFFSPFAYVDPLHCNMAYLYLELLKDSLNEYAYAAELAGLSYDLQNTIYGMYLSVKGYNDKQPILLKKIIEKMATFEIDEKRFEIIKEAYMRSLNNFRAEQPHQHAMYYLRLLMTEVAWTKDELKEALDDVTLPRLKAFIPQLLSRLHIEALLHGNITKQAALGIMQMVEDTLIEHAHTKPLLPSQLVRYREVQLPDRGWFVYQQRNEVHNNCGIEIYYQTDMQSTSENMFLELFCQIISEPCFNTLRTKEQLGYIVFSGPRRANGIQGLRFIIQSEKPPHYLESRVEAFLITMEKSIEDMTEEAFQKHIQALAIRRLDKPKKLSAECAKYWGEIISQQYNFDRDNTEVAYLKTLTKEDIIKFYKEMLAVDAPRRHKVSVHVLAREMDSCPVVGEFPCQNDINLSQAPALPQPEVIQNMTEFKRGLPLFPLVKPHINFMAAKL
structure (smiles),measurement,setting,value
Fc1ccc(CNc2nc3ccccc3n3nnnc23)cc1,inhibition,[1],36.6% (active)
same,inhibition,[2],41.3% (active)
CCCn1c(O)c(CN2CCCC(C)C2)c(C)c(C#N)c1=O (centres undefined),inhibition,[1],36.2% (active)
same,inhibition,[2],39.3%
COc1ccc2[nH]c(C)c(CCN(Cc3cccs3)C(=S)Nc3ccccc3OC)c2c1,inhibition,[1],14.6%
same,inhibition,[2],12.4%
O=C(C1=C(O)C(=O)N(c2ncccn2)C1c1cccs1)c1ccco1 (centres undefined),inhibition,[1],59.5% (active)
same,inhibition,[2],88.2% (active)
C=CCNc1nnc(SCC(=O)N2CCCCC2)c2ccccc12,inhibition,[1],55.6% (active)
same,inhibition,[2],67.8% (active)
O=C(COC(=O)Cn1cnc2ccccc21)Nc1cccc2c1C(=O)c1ccccc1C2=O,inhibition,[1],88.4% (active)
same,inhibition,[2],73.3% (active)
CN1C(=O)/C(=C/c2ccco2)SC1=Nc1cccc(C(=O)O)c1,inhibition,[1],93% (active)
same,inhibition,[2],125% (active)
same,inhibition,[3],-7.94%
same,inhibition,[4],0.8%
Cc1ccc(NC(=O)c2cc(-c3ccc(C)o3)nc3ccccc23)nc1,inhibition,[1],12.4%
same,inhibition,[2],41.7% (active)
CC/C(C)=N/Nc1nc2sc3c(c2c(=O)[nH]1)CC(C)(C)OC3,inhibition,[1],34.7% (active)
same,inhibition,[2],53.8% (active)
CN1c2ccc(C=O)c3c(C=O)ccc(c23)N(C)C1(C)C,inhibition,[1],126% (active)
same,inhibition,[2],151% (active)
same,inhibition,[5],63.5% (active)
same,inhibition,[6],18.5% (active)
same,inhibition,[7],46.9% (active)
same,inhibition,[8],27.9%
same,inhibition,[9],9.96%
same,inhibition,[10],13.7%
same,inhibition,[11],16.3%
same,inhibition,[12],15.3%
same,inhibition,[13],10.7%
same,inhibition,[14],20.4%
O=C(O)c1ccccc1N=N/C(=N/Nc1cc(S(=O)(=O)O)ccc1O)c1ccccc1,inhibition,[1],29.1%
same,inhibition,[2],69.6% (active)
Cc1ccc(C(=O)NC(=S)Nc2ccc(N3CCOCC3)cc2)cc1,inhibition,[1],8.63%
same,inhibition,[2],8.72%
C=CCOc1cccc(C2C(C(=O)c3ccc(C)o3)=C(O)C(=O)N2c2nnc(C)s2)c1 (centres undefined),inhibition,[1],70.1% (active)
same,inhibition,[2],80.5% (active)
same,inhibition,[15],6.36%
same,inhibition,[16],5.97%
C1=C(N2CCOCC2)/C(=C/c2nc3ccccc3[nH]2)CC1,inhibition,[1],55.3% (active)
same,inhibition,[2],63% (active)
Cn1c2ccccc2c(=O)c2c(=O)n(Cc3ccco3)c(COc3ccccc3)nc21,inhibition,[1],38.4% (active)
same,inhibition,[2],60.8% (active)
